Source: PubChem BioAssay
Pf growth 96h – P. falciparum growth inhibition at 96 hour, primary screen for plastid delayed-death inhibitors. P. falciparum luciferase reporter growth, 96 h. Potency, µM (highest dose often 28.7 µM), for the others: top-dose activity change, negative = inhibition, most hits filed as inhibitors. actives 6.9% (n = 320,000). AID 504834; further: potency means the concentration at half of the fitted maximal effect; on the % scale 0 is the no-effect control and ±100 the full control effect
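Plates of compound plus infected erythrocytes (2% hematocrit, 0.05% parasitemia final) incubate 96 hours, 37 C, 5% CO2. Detection reagent added; reduced luminescence from the parasites' luciferase reporter flags inhibition.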
Pf growth 48h – P. falciparum growth inhibition at 48 hours (one generation) | P. falciparum luciferase growth in erythrocytes, 48 h | Potency, µM (highest dose often 28.7 µM), inactives show top-dose activity change, negative = inhibition, hits mostly inhibitors | actives 5.9% (n = 310,000) | AID 504832; further: potency means the concentration at half of the fitted maximal effect; on the % scale 0 is the no-effect control and ±100 the full control effect
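Erythrocytes infected with P. falciparum carrying an integrated firefly luciferase reporter (2% hematocrit, 0.1% parasitemia final) were exposed to compounds in RPMI 1640 with 0.5% Albumax at 37 C, 5% CO2. Growth inhibition was scored as reduced luminescence.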
Cycloheximide cs – counter-screen hit for Shiga toxin inhibitors, cycloheximide | cell reporter, cycloheximide protein synthesis inhibition counterscreen | max response, % | actives 12% (n = 300,000); in the data active means max response mostly above about 13%, no sharp cut-off; inactive means mostly below about 14%; further: read at 38.3 µM for the half of the compounds with a filed dose; 0% is about no effect
Shiga inhibitor – blocks Shiga toxin action in Vero cells; Vero cells, Shiga toxin protein synthesis inhibition reporter; actives 9.2% (n = 290,000); inhibition, % at 38.7 µM; in the data active means inhibition mostly above about 28%, no sharp cut-off; inactive means mostly below about 43%; further: 0% is about no effect
LmPK inhibitor – inhibitors of Leishmania mexicana pyruvate kinase; AID 1721; Q27686; actives 0.37% (n = 290,000); purified LmPK, Kinase-Glo ATP luminescence, 1 h; Potency, µM (top dose mostly 57.5 µM), inactives show at the top dose activity change, negative = inhibition, hits mostly inhibitors; further: potency means the concentration at half of the fitted maximal effect; on the % scale 0 is the no-effect control and ±100 the full control effect
Target sequence (Q27686 whole entry, looked up): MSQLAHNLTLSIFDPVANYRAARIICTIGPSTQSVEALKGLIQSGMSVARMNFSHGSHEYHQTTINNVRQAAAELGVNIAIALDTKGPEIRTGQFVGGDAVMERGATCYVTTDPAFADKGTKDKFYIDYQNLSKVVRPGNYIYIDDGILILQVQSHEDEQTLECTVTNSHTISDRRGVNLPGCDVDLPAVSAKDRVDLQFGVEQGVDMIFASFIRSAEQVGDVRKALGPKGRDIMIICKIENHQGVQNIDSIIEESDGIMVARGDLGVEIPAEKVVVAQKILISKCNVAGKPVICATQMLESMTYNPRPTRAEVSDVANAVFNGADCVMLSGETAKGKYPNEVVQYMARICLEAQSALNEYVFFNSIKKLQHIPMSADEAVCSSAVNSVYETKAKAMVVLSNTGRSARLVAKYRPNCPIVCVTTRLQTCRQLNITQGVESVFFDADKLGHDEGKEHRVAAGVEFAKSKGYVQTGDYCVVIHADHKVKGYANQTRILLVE
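Pyruvate kinase activity monitored as ATP production (luciferase luminescence). Conditions: 0.1 nM enzyme, 0.5 mM PEP, 0.1 mM ADP, 1 h, RT; normalized against uninhibited and no-enzyme wells.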
* hit, by the source's call; i = inactive; ? = inconclusive; · = no result shown. This is a sample that favours compounds with a hit; in the whole collection about 22% have one here. Unless noted, the call rests on the fitted dose curve; in most records, active means well fitted inhibition curve with a large enough effect; inconclusive means small, poorly fitted or top-dose-only effect, or another doubt; inactive means no such curve, though single readings can be large or run the other way.

SMILES	Pf growth 96h	Pf growth 48h	Cycloheximide cs	Shiga inhibitor	LmPK inhibitor
CCCCc1ccc(NC(=O)CC(C)(C)C)cc1	?	58%	144*	164*	2%
C=C(C)[C@@H]1CC=C(CN2CCC(CCOC)(C(=O)OCC)CC2)CC1	?	-9%	-1	-4	2%
COc1ccccc1NC(=O)c1ccc(NC(=O)COC(=O)C(C)C)cc1	6.6µM*	7.4µM*	9	-2	-2%
Cc1ccc(-c2nc(CN3CCCCC3)cc(CN3CCCCC3)c2O)cc1	?	0.83µM*	-2	12	1%
CC1CCN(S(=O)C23CC4CC(CC(C4)C2)C3)CC1 (centres undefined)	27%	-2%	9	-7	-1%
Oc1ccc(N=Nc2ccccc2)cc1	122%	115%	36*	73*	0%
O=C(CSc1nc2[nH]ncc2c(=O)[nH]1)Nc1ccccc1	40%	13%	-2	11	-5%
Cc1ccccc1NC(=S)N/N=C/c1ccc(O)cc1O	?	0%	41*	100*	0%
N#C/C(=N\Nc1ccccc1)C(N)=S	0%	?	8	25	6%
CCC(C(=O)OC)n1cnc2c(nnn2-c2ccc(F)cc2)c1=O (centres undefined)	55%	-7%	9.1*	17	-4%
Cc1ccc(NC(=O)C2C3CCC(O3)C2C(=O)O)cc1Cl (centres undefined)	13µM*	7%	-2	-3	-5%
Cc1cc(NC(=O)C2CC=CCC2C(=O)O)ccc1NC(=O)c1ccccc1 (centres undefined)	9.3µM*	?	25	25*	-6%
O=C(CCN1CCN(c2ccccc2)CC1)Nc1ccc(Cl)cc1	3.7µM*	-5%	3	-3	2%
COc1ccc(CCNc2oc(COc3ccccc3F)nc2C#N)cc1OC	157%	?	3	16	0%
Cc1cc(C(=O)Nc2cccc(O)c2)co1	?	78%	32*	74	-17%
O=[N+]([O-])c1cccc(N/N=C/c2ccc(N3CCOCC3)cc2)c1	33%	67%	50*	80*	-6%
CN(C)c1ccc(C(=C2C=CC(=[N+](C)C)C=C2)c2ccc(N(C)C)cc2)cc1	0.19µM*	0.3µM*	·	·	·
NC(N)=Nc1nc2cc([N+](=O)[O-])ccc2o1	39%	10%	15*	27	0%
COc1cc(CN2CCc3ccc(NC(=O)CCc4ccccc4OC)cc3C2)ccc1O	-14%	5.2µM*	11	6	-2%
O=C(NC1CC1)C1=C[C@@H](c2ccccc2)C[C@@H](OCc2ccc(CO)cc2)O1	?	?	2	-7	-4%
O=C(NC1CC(=O)N(c2ccc3c(c2)OCCO3)C1)N1CCCCC1 (centres undefined)	33%	2%	·	·	·
Cc1cc(C)nc(SCc2nc3nc(C)cc(C)n3c2Br)n1	1.5µM*	10µM*	-3	-1	1%
Cc1ccc(C[C@H](C(=O)O)N2C(=O)c3ccc(C(=O)O)cc3C2=O)cc1	11%	9%	-3	5	·
CCc1cccc(CC)c1NC1=NCCN1	·	·	-3	-6	·
Cc1cccc(NC(=O)c2ccc(OCC3CCCO3)cc2)c1C (centres undefined)	32%	13%	30*	45*	-6%
SMILES	Pf growth 96h	Pf growth 48h	Cycloheximide cs	Shiga inhibitor	LmPK inhibitor
Cc1ccsc1C1C=C(c2cccc(Br)c2)Nc2ncnn21 (centres undefined)	12µM*	0%	-4	-18	8%
COc1ccc(OCc2cc(C(=O)N(C)Cc3cc(C)no3)no2)c(Cl)c1	20%	123%	72*	99*	9%
O=C(Cc1ccccc1)NCC1CCCO1 (centres undefined)	-36%	·	-2	-12	-6%
COc1cccc(CN(C(=O)c2cccs2)C2CCS(=O)(=O)C2)c1 (centres undefined)	-2%	-6%	-3	-3	-3%
CCOc1ccc(CCNC(=O)c2cc([N+](=O)[O-])ccc2N2CCOCC2)cc1OCC	?	?	-2	10	0%
C/C(=N\NC(=O)c1c(Br)c(C)nn1C)c1ccc(NC(=O)C(C)Oc2ccc(Cl)cc2C)cc1 (centres undefined)	3%	1%	-2	-11	8%
O=C(Cn1nnc2ccccc21)Nc1ccc([N+](=O)[O-])cc1	27%	14%	-3	-12	3%
CC1CCC(NC(=O)Cn2cnc3sccc3c2=O)CC1 (centres undefined)	25%	30%	·	·	·
O=C(Nc1ccc(NC(=O)c2cc3ccccc3o2)cc1)c1ccc2c(c1)OCCO2	i	?	12	8	-6%
O=C(CCCc1ccccc1)Nc1ccc2c(c1)OCCO2	2%	126%	36*	66*	-7%
COc1ccc(-c2cc(-c3nnc(COC(=O)CC4CC5CCC4C5)o3)c3ccccc3n2)cc1OC (centres undefined)	0%	9.3µM*	-3	-7	-1%
C[C@H](NC(=O)Nc1ccc2c(c1)OCCO2)C(=O)O	-7%	3%	2	8	-5%
CC(=O)c1cc(CCC(=O)NC2CCCCCC2)oc1C	26%	10%	-5	-6	-6%
COC(=O)c1ccc(C(=O)OC)c(NC(=O)COC(=O)CCOc2ccc(C)cc2)c1	13%	-8%	·	·	·
COc1ccc(OC)c(-c2csc(NC(=O)CSc3nnnn3C)n2)c1	13%	-19%	·	·	·
CCOC(=O)C1(Cc2ccccc2C)CCCN(S(=O)(=O)c2cccnc2)C1 (centres undefined)	10µM*	9.3µM*	0	16	3%
COc1ccc(C(=O)Cc2cc(OC)c(OC)cc2[N+](=O)[O-])c(OC)c1	?	?	11	-8	3%
COc1cccc(NC(=O)CN(C)C(=O)CCCc2c[nH]c3ccccc23)c1	-26%	?	·	·	·
COc1ccc(NC(=O)Nc2nnc(Cc3ccc(OC)c(OC)c3)s2)cc1	12µM*	-29%	-1	-4	-3%
COc1cc(OC)cc(C(=O)N[C@H](C(=O)Nc2nc(-c3ccc(OC)c(OC)c3)cs2)C(C)C)c1	10µM*	13µM*	13	-4	3%
Cc1ccccc1C(=O)N1CCN(c2ccc([N+](=O)[O-])c(NCc3cccnc3)c2)CC1	257%	?	-2	-20	1%
COc1ccc(-c2cc(C(F)(F)F)n3ncc(C(=O)N4CCCCC4c4cccnc4)c3n2)cc1 (centres undefined)	-12%	2.9µM*	9	24	3%
Cc1oc(C(C)(C)C)cc1C(=O)Nc1ccc(C(=O)O)cc1	?	54%	36*	48	2%
Nc1ccc(NC(=O)NC2CCCCC2)cc1	-5%	84%	38*	61*	-1%
O=C(NCc1ccc(F)cc1)C(c1ccco1)N(C(=O)c1csnn1)C1CC1 (centres undefined)	19%	4%	-2	0	0%
